Where a name gives a salt, the structure may show the parent alone. ± gives the standard deviation of the averaged measurements. Over roughly 1,900 compounds, “normalised cell viability (NPI; 0 = phenylarsine oxide control, 1 = DMSO control)” has its median near 1; the lowest 2% begin near 0.039. The entries come from a sample that favours the lowest values as a whole.
Tested on: NCI-H1944
Assay: normalised cell viability (NPI; 0 = phenylarsine oxide control, 1 = DMSO control) (fraction of DMSO control); NCI-H1944 is a non-small cell lung cancer line; higher = more viable cells (less compound toxicity)
Conditions: 6 days
[1] = glucocorticoid arm: hydrocortisone 2.75 uM co-treatment, compound 1 µM
[2] = glucocorticoid arm: hydrocortisone 2.75 uM co-treatment, compound 5 µM
[3] = glucocorticoid arm: hydrocortisone 2.75 uM pre-treated 2 days and continued, compound 1 µM
[4] = glucocorticoid arm: hydrocortisone 2.75 uM pre-treated 2 days and continued, compound 5 µM
[5] = glucocorticoid arm: vehicle, compound 1 µM
[6] = glucocorticoid arm: vehicle, compound 5 µM
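Note: CTB read-out in 384-well plates, triplicate wells, NPI normalised per plate against 1 µM phenylarsine oxide (0) and 0.1% DMSO (1) controls.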

| Compound | normalised cell viability [1] | normalised cell viability [2] | normalised cell viability [3] | normalised cell viability [4] | normalised cell viability [5] | normalised cell viability [6] |
| --- | --- | --- | --- | --- | --- | --- |
| CCCN(CCC)C1CCc2cccc(O)c2C1 (racemic) [(±)-8-Hydroxy-DPAT hydrobromide] | 1.02 ± 0.017 | 1.01 ± 0.01 | 1.01 ± 0.01 | 1.004 ± 0.0098 | 0.9967 ± 0.0058 | 0.9947 ± 0.0067 |
| CN[C@@H]1C[C@@H](c2ccc(Cl)c(Cl)c2)c2ccccc21 [Indatraline hydrochloride] | 1 ± 0.0095 | 0.931 ± 0.02 | 1.02 ± 0.021 | 1.04 ± 0.084 | 1.01 | 1.03 ± 0.05 |
| O=C[C@H](Cl)[C@@H](O)[C@H](O)[C@H](O)CO [2-Chloro-2-deoxy-D-glucose] | 1 ± 0.013 | 0.9953 ± 0.0015 | 1.01 ± 0.012 | 0.994 ± 0.01 | 0.9807 ± 0.0011 | 0.9817 ± 0.0067 |
| C[Se]C[C@H](N)C(=O)O [Se-(methyl)selenocysteine hydrochloride] | 1.006 ± 0.0069 | 1.02 ± 0.015 | 1 | 0.859 ± 0.28 | 1.006 ± 0.0069 | 1.01 ± 0.016 |
| NC1CCc2cc(O)c(O)cc2C1 (centres undefined) [6,7-ADTN hydrobromide] | 1.001 ± 0.009 | 1.01 ± 0.011 | 0.992 ± 0.022 | 1.002 ± 0.0068 | 0.98433 ± 0.00058 | 0.9887 ± 0.0059 |
| C[C@H](N)CN1CCc2ccc(Br)cc21 [VER-3323 hemifumarate salt] | 1.001 ± 0.0085 | 1.01 ± 0.024 | 1 ± 0.011 | 1.05 ± 0.021 | 0.9897 ± 0.0015 | 1 ± 0.015 |
| CCS(=O)(=O)Nc1cccc(C(=C2CCCCC2)c2cnc[nH]2)c1 | 1.006 ± 0.0063 | 1.04 ± 0.015 | 1.01 ± 0.011 | 1.04 ± 0.028 | 0.985 ± 0.013 | 0.9933 ± 0.0061 |
| Cc1nc(-c2ccc(-c3ccc(C(=O)N4CCc5cc6c(cc54)C4(CCN(C)CC4)CO6)cc3)c(C)c2)no1 | 0.994 ± 0.0066 | 0.356 ± 0.53 | 1.02 ± 0.02 | 1.1 ± 0.021 | 0.994 ± 0.014 | 0.00588 ± 0.0059 |
| C[C@H]1O[C@@H](C[N+](C)(C)C)CS1 | 1.013 ± 0.0058 | 1.007 ± 0.0058 | 1 | 1 ± 0.024 | 0.9857 ± 0.0046 | 0.9857 ± 0.0038 |
| O=C1C=CC(=O)C=C1 [p-Benzoquinone] | 1.007 ± 0.0058 | 1.01 ± 0.012 | 1.006 ± 0.0075 | 0.999 ± 0.03 | 1.01 ± 0.012 | 0.999 ± 0.011 |
| OC[C@H]1O[C@@H](n2cnc3cc(Cl)c(Cl)cc32)[C@H](O)[C@@H]1O [5,6-Dichlorobenzimidazole riboside] | 1.007 ± 0.0058 | 0.998 ± 0.013 | 1.007 ± 0.0058 | 1.03 ± 0.01 | 0.988 ± 0.008 | 0.991 ± 0.0053 |
| Cc1c(N)nc([C@H](CC(N)=O)NC[C@H](N)C(N)=O)nc1C(=O)N[C@H](C(=O)N[C@H](C)[C@@H](O)[C@H](C)C(=O)N[C@H](C(=O)NCCc1nc(-c2nc(C(=O)NCCC[S+](C)C)cs2)cs1)[C@@H](C)O)[C@@H](OC1OC(CO)C(O)C(O)C1OC1OC(CO)C(O)C(OC(N)=O)C1O)c1cnc[nH]1 (some centres undefined) [Bleomycin sulfate] | 0.669 ± 0.048 | 0.196 ± 0.017 | 0.9903 ± 0.0051 | 0.637 ± 0.034 | 0.142 ± 0.024 | 0.0339 ± 0.0093 |
| CCC1(c2ccc(N)cc2)CCC(=O)NC1=O (racemic) [(±)-p-Aminoglutethimide] | 0.997 ± 0.0052 | 1.01 | 0.866 ± 0.23 | 1 ± 0.027 | 1.006 ± 0.0063 | 1 |
| C=CCN(C1=NCCN1)c1c(Cl)cccc1Cl [Alinidine] | 0.999 ± 0.012 | 0.992 ± 0.016 | 1.02 ± 0.049 | 1 ± 0.021 | 0.9973 ± 0.0031 | 0.9913 ± 0.0035 |
| C1CN1c1nc(N2CC2)nc(N2CC2)n1 [Triethylenemelamine] | 1.023 ± 0.0058 | 0.775 ± 0.022 | 1.017 ± 0.0058 | 0.989 ± 0.015 | 0.993 ± 0.0082 | 0.273 ± 0.028 |
| CC[C@H]1CN2CCc3cc(OC)c(OC)cc3[C@@H]2C[C@@H]1C[C@H]1NCCc2cc(OC)c(OC)cc21 [Emetine dihydrochloride hydrate] | 0.0625 ± 0.016 | 0.0175 ± 0.00036 | 0.342 ± 0.016 | 0.165 ± 0.0093 | 0.0125 ± 0.001 | 0.0108 ± 0.0029 |
| C=CCN1CC[C@]23c4c5ccc(O)c4O[C@H]2/C(=N/N=C2\CC[C@@]4(O)[C@H]6Cc7ccc(O)c8c7[C@@]4(CCN6CC=C)[C@H]2O8)CC[C@@]3(O)[C@H]1C5 [Naloxonazine dihydrochloride] | 0.9893 ± 0.008 | 1.03 ± 0.02 | 1 ± 0.01 | 1.03 ± 0.064 | 0.9877 ± 0.0015 | 1.01 ± 0.01 |
| C=C(C)[C@H]1Cc2c(ccc3c2O[C@@H]2COc4cc(OC)c(OC)cc4[C@@H]2C3=O)O1 [Rotenone] | 0.627 ± 0.064 | 0.39 ± 0.013 | 0.969 ± 0.016 | 0.685 ± 0.094 | 0.22 ± 0.011 | 0.115 ± 0.019 |
| CCn1cnc2c(Nc3cccc(Cl)c3)nc(N[C@@H]3CCCC[C@@H]3N)nc21 | 0.783 ± 0.025 | 0.0569 ± 0.018 | 1.01 ± 0.011 | 0.182 ± 0.0028 | 0.321 ± 0.043 | 0.0192 ± 0.0037 |
| CN1CC[C@@]2(C)c3cc(O)ccc3N(C)C12 (single isomer, unassigned; (-)) [(-)-Eseroline fumarate] | 0.9967 ± 0.0058 | 0.972 ± 0.013 | 1.03 ± 0.045 | 0.971 ± 0.011 | 0.9967 ± 0.0042 | 0.996 ± 0.012 |
| CC12CCC3C(CCC4=C(O)C(=O)CCC43C)C1CCC2=O (centres undefined) [4-Androsten-4-ol-3,17-dione] | 0.9977 ± 0.0021 | 0.9747 ± 0.0093 | 0.999 ± 0.001 | 1 ± 0.011 | 0.995 ± 0.015 | 1.003 ± 0.0061 |
| C=CCc1ccccc1OCC(O)CNC1(C)CCC(C(C)(C)NC(=O)CBr)CC1 (centres undefined) [Bromoacetyl alprenolol menthane] | 0.9893 ± 0.0093 | -0.000605 ± 0.0006 | 0.994 ± 0.016 | 0.0027 ± 0.0058 | 0.978 ± 0.004 | -0.000518 ± 0.00015 |
| CC1C2Cc3ccc(O)cc3C1(C)CCN2CC1CC1 (single isomer, unassigned; (+)) [(+)-Cyclazocine] | 1.001 ± 0.0085 | 1.003 ± 0.0058 | 1 ± 0.01 | 0.978 ± 0.013 | 1.01 | 0.9993 ± 0.0095 |
| CCCN(CCC)[C@@H]1CCc2c(F)ccc(O)c2C1 [R(+)-UH-301 hydrochloride] | 1.013 ± 0.0058 | 1.017 ± 0.0058 | 1.03 ± 0.021 | 1.017 ± 0.0058 | 1.02 | 1.017 ± 0.0058 |

From the supplement of paper PMC8285479
